# Measurements published in PubChem BioAssay (NCI).
# This is part of a sample that, as a whole, favours compounds with a hit. Of some 83,000 tested, about 20% had one in any assay.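 Single-concentration screen, 48 h exposure, 96-well plates. Endpoint: percent growth. Below 10 = active.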 Unmarked numbers belong to inactive results. The source made the active and inactive calls.
# Assays:
# Assay in all cases: NCI-60 one-dose screen, 48 h (100 = growth as untreated, 0 = no growth, -100 = all killed)
# Details in all cases: 10 µM unless noted
# [1] = tested on: HCT-15 colon
# [2] = tested on: HT29 colon
# [3] = tested on: SNB-75 CNS
# [4] = tested on: SNB-19 CNS
# [5] = tested on: U251 CNS
# [6] = tested on: PC-3 prostate
# [7] = tested on: SK-MEL-5 melanoma
# [8] = tested on: UACC-62 melanoma
# [9] = tested on: LOX IMVI melanoma
# [10] = tested on: SK-MEL-28 melanoma
SMILES,growth [1],growth [2],growth [3],growth [4],growth [5],growth [6],growth [7],growth [8],growth [9],growth [10]
O=c1[nH]c2ccccc2cc1-c1nc2ccncc2[nH]1,85.9%,84.5%,58.3%,82.5%,83.7%,74%,86.7%,80.3%,82.1%,95.7%
S=C(Nc1ccccc1)c1ccccn1,96.8%,86.4%,97.3%,97.5%,95.2%,92.2%,102%,90.3%,85.9%,104%
Cc1cccc(C)c1Nc1nnc(-c2ccc(F)cc2)o1,110%,111%,80.2%,104%,104%,98.6%,98.9%,103%,95.1%,100%
CC1CCN(CCCCCOc2ccc3oc4cc(Cl)ccc4c(=O)c3c2)CC1,-16.9% (active),5.89% (active),74.7%,80.9%,54.3%,64.3%,-72.2% (active),-51% (active),-25.6% (active),57.5%
c1cc(CNC23CC4CC(CC(C4)C2)C3)cc(C[N+](Cc2cccc(CNC34CC5CC(CC(C5)C3)C4)c2)(Cc2cccc(CNC34CC5CC(CC(C5)C3)C4)c2)Cc2cccc(CNC34CC5CC(CC(C5)C3)C4)c2)c1 (stereo not given),3.19% [42 µM] (active),-5.66% [42 µM] (active),36.9% [42 µM],31.2% [42 µM],11.6% [42 µM],43% [42 µM],23.1% [42 µM],30.3% [42 µM],-4.47% [42 µM] (active),51.5% [42 µM]
CC1(C)Cc2c(Br)c(Br)c(Br)c(OCC(O)CN3CCOCC3)c2O1 (stereo not given),88.2%,64.6%,94%,100%,93.5%,9.22% (active),66.5%,94.6%,87.1%,137%
[2H]c1nc(Nc2ncc3cc(C(=O)N(C)C)n(C4CCCC4)c3n2)c([2H])c([2H])c1N1C([2H])([2H])C([2H])([2H])NC([2H])([2H])C1([2H])[2H],79.9%,27.6%,69.7%,61.5%,56.1%,54.6%,72.3%,64.6%,40.2%,84.2%
C=C1C(=O)O[C@H]2[C@H]1CC/C(COC(=O)CCCCCCCC(=O)OC/C1=C/CC[C@@]3(C)O[C@H]3[C@H]3OC(=O)C(=C)[C@@H]3CC1)=C\CC[C@@]1(C)O[C@@H]21,-4.93% (active),-8.08% (active),68%,55%,32.3%,15.2%,17.5%,-10.2% (active),-51.9% (active),20.7%
COC1=CC2C=C(C3N(c4ccccc4)NC(=O)[C@@H]4CCCN34)C(=O)NC2C=C1 (stereo not given in full),101%,102%,85%,104%,110%,102%,102%,104%,92.8%,108%
C/C(=N/Nc1nc2ccccc2n1C)c1ccccn1,25.3%,14.7%,28%,15.2%,0.141% (active),19.1%,-6.67% (active),-26.5% (active),-39.4% (active),27.6%
CCCCc1n(Cc2ccc3ccccc3c2)c2ccccc2[n+]1Cc1ccc2ccccc2c1,-89.2% (active),-74.8% (active),-9.62% (active),-92.5% (active),-87.2% (active),-76.8% (active),-100% (active),-92.3% (active),-93.5% (active),-92.9% (active)
O=C(O)C(C(=O)O)c1cccc2ccccc12,104%,94.9%,99.3%,98.3%,99.5%,100%,103%,96.8%,97.4%,111%
CCCCn1c2cc(OCc3cn(-c4ccc(Cl)cc4)nn3)ccc2c2ccnc(C)c21,17.7%,6.28% (active),32.8%,56.8%,21.8%,44.7%,38.9%,33%,20.1%,67.9%
COc1ccccc1Nc1nnc(-c2ccc(Cl)cc2)o1,33.1%,16.1%,55.1%,46.4%,34.4%,56.7%,37.6%,51.8%,51.7%,64%
CC(/C=C/c1ccccc1)=N/NC(=O)c1ccncc1,100%,108%,97.7%,102%,98.3%,92.5%,100%,94.1%,99.5%,118%
COC(=O)CCc1n(Cc2ccc3ccccc3c2)c2ccccc2[n+]1Cc1ccc2ccccc2c1,79.1%,-25.5% (active),-8.15% (active),16%,8.5% (active),6.6% (active),-92.9% (active),-54% (active),-59.3% (active),4.8% (active)
Nc1ccc(C(=O)Nc2cccc(C(=O)Nc3ccc4c(O)c(N=Nc5ccc(N=Nc6ccc(S(=O)(=O)O)cc6)cc5)c(S(=O)(=O)O)cc4c3)c2)cc1,102%,97.6%,85.7%,107%,107%,98.2%,107%,98.6%,94.7%,99.7%
O=C1C(Cl)=C(Nc2ccc3c(c2NC2=C(Cl)C(=O)c4ccccc4C2=O)C(=O)c2ccccc2C3=O)C(=O)c2ccccc21,15.6%,5.49% (active),-15.1% (active),29.1%,14.3%,11%,-95.5% (active),-62.6% (active),3.18% (active),47.1%
COc1ccc2nc(-c3ccc(Cl)cc3)cc(-c3nnc(SCC(=O)Nc4ccc(/C(C)=N\O)cc4)o3)c2c1,23.6%,24.5%,39.9%,-18.2% (active),-15.2% (active),13.7%,71.5%,45.2%,25.3%,72.6%
CC(C)(C)CC(C)(C)Cc1ccc(OCCOCC[N+](C)(C)Cc2ccccc2)cc1,97%,9.89% (active),-9% (active),-7.68% (active),2.86% (active),10.1%,-98.8% (active),-36.1% (active),10.5%,20.5%
COc1cc(F)c(-c2nc3c(C)cccc3n2Cc2c(F)cccc2F)c(F)c1,81.9%,70.1%,71.5%,91.6%,83.6%,64.2%,85.6%,64.5%,87.8%,98.7%
O=c1[nH]nc(-c2ccc(Br)cc2)c2sc(NC(=S)Nc3ccc(Cl)cc3)nc12,103%,94.1%,95.7%,103%,108%,96.6%,99%,89.5%,84.7%,109%
Cc1nc(C)c(C)nc1C,109%,97%,101%,99.2%,96.7%,98.3%,102%,101%,101%,113%
NC[C@@H]1CCN(c2cc3c(cc2F)c(=O)n(N)c(=O)n3Cc2ccc(-c3ccccc3)cc2)C1,50.1%,30.4%,77.9%,102%,64.5%,71.4%,72.4%,94.6%,78.9%,113%
Cc1ccc(-c2nc(C#N)c(S(=O)(=O)N(C)CCO)o2)cc1,37.6%,28.1%,101%,86.5%,83.7%,99.8%,71.4%,62.4%,41.9%,82%
O=C(Nc1ccc(S(=O)(=O)NC2CCCCCC2)cc1)C(c1ccccc1)S(=O)(=O)c1ccc(F)cc1 (stereo not given),2.74% (active),-14.1% (active),3.64% (active),26.2%,12.6%,7.69% (active),-36.4% (active),-9.75% (active),5.06% (active),1.46% (active)
